Out of some 59,000 compounds screened, about 60 (0.1%) were called active. No rule for the calls is given here. This excerpt belongs to a sample that is enriched for actives.
Assay: qHTS Assay for Spectroscopic Profiling in A488 Spectral Region
Details: compound autofluorescence; max dye equivalency: Compound Type: qHTS ECL - SigmaAldrich, active compounds read high unless noted; outcome: dye equivalency, Compound Type: qHTS ECL - MLSMR unless noted
Description: NIH Molecular Libraries Screening Centers Network [MLSCN]
NIH Chemical Genomics Center [NCGC]
Occasionally, the artifactual effect may originate from the compounds own spectral or other biophysical properties which generally tend to track its assay concentration. Pre-screening/profiling the library with respect to the compounds spectral properties should help one exclude false positives early on. While the most informative fluorescent profiling data set is obtained by performing a full excitation and emission scan of each well by using a monochromator-based plate reader, such an approach is practical only on a very limited scale as scanning each well requires long time. An alternative approach, applied here, is to perform plate reader scans using selected excitation and emission wavelength pairs to generate a multidimensional relational database that correlates compound concentration and the respective relative fluorescence intensity at a given wavelength set. A standard curve of Alexa 488 (A488) present on each plate as six-point concentration series, was used to compute a normalized fluorescence response, termed dye-equivalent concentration, for each compound at each concentration.
NCGC Assay Protocol Summary:
100 mM Tris buffer, pH 8.0
The wells in columns 1 through 4 of a Kalypsys polypropylene 1536-well compound plate were filled with standard solutions of fluorophore corresponding to the spectral region of interest. Solutions of A488 were placed in the following wells: Y1, Z1: 3 mM, Y2, Z2: 300 uM, Y3, Z3: 30 uM, Y4, Z4: zero (DMSO), AA1, AB1: 3 uM, AA2, AB2: 900 nM, AA3, AB3: 300 nM, AA4, AB4: zero (DMSO).
Six uL of buffer were dispensed to 1536-well Greiner black plates. Compounds and dye standards (23 nL) were transferred via Kalypsys PinTool. The plates were incubated for 15 min at room temperature, and then read on ViewLux (Perkin-Elmer) High-throughput CCD imager using 480 nm and 540 nm excitation and emission filter set.
Keywords: NIH Roadmap, MLSCN, MLI, MLSMR, qHTS, NCGC, A488, A-488, Fluorescent Profiling.

outcome, inactive:
O=C(O)[C@@H]1[C@@H](C(=O)O)[C@]23C[C@@]2(C(=O)O)[C@]2(C(=O)O)CCC3=C3CCCC312 inactive [dye equivalency, Compound Type: qHTS ECL - NCI]
Cc1cc(C)c2c(c1)c(C)cc1nnc(SCC(=O)NCc3ccco3)n12
c1ccc(-n2ncc3c2ncn2c(C4CCCCC4)nnc32)cc1 inactive [dye equivalency, Compound Type: qHTS ECL - DPISMR]
O=c1c(CCc2ccccc2)nc2cnc(N3CCNCC3)nc2n1Cc1cccs1 inactive [dye equivalency, Compound Type: qHTS ECL - Pharmacopeia]
Cc1nn(-c2ccccc2)c2c1C(=O)NC(=O)C(C)(C)C2
COCCNc1cc(-c2c(C)noc2C)ncn1 inactive [dye equivalency, Compound Type: qHTS ECL - Pharmacopeia]
CCN(Cc1nc2ccccc2c(=O)[nH]1)Cc1cc(=O)oc2cc(C)c(C)cc12
C=CCOc1ccc(C2/C(=C(\O)c3c(C)[nH]c(C(=O)OC)c3C)C(=O)C(=O)N2CCN(C)C)cc1 (stereo not given) inactive [dye equivalency, Compound Type: qHTS ECL - DPISMR]
COC(=O)C(C)N(C#N)c1nc(C)nc(C)n1 (stereo not given) inactive [dye equivalency, Compound Type: qHTS ECL - DPISMR]
C=CCN(CC=C)C(=O)CN1C(=O)c2ccccc2C1=O
O=C1c2ccccc2C(=O)N1c1ccccc1S(=O)C(F)(F)F (stereo not given) inactive [dye equivalency, Compound Type: qHTS ECL - DPISMR]
CS(=O)(=O)c1ccc2nc(NC(=O)CN3CCCCCC3)sc2c1
c1cnc(NC2C3CC4CC(C3)CC2C4)nc1 (stereo not given)
COc1ccc2nc(NC3=NCN(CC4CCCO4)CN3)nc(C)c2c1 (stereo not given)
O=C(NC1CCCCC1)N1CCc2[nH]c3ccccc3c2C1 inactive [dye equivalency, Compound Type: qHTS ECL - DPISMR]
COc1ccc(OCc2cccc(C(=O)N3CCCC3)c2)cc1
Cc1cc(C)n2nc(C(=O)Oc3ccc4c(c3)OCO4)nc2n1
CN(C)C(=O)/N=N\C(=O)N(C)C inactive [dye equivalency, Compound Type: qHTS ECL - SigmaAldrich]
COc1cc(OC)cc(C(=O)Nc2ccc(-c3nc4ccccc4o3)c(O)c2)c1
Cc1cccc(N2CCN(C(c3ccccc3)c3nnnn3CC3CCCO3)CC2)c1C (stereo not given)
CC[C@H](c1ccccc1)c1cc(C(C)(C)C)cc(C(C)(C)C)c1O inactive [dye equivalency, Compound Type: qHTS ECL - NCI]
Cn1c(=S)c2[nH]c(SCCCc3ccccc3)nc2n(C)c1=O inactive [dye equivalency, Compound Type: qHTS ECL - NCI]
CC(=O)c1c(C)[nH]c(C(=O)NCCCN2CCCC2)c1C
Cc1nnc(C)n1/N=C/c1ccc(C(C)C)cc1
CCCc1nc2ccccc2c(C(=O)OCc2nnc(-c3cc(OC)c(OC)c(OC)c3)o2)c1CC
CS(=O)(=O)N(CC(=O)NCc1ccco1)c1ccc2c(c1)OCO2 inactive [dye equivalency, Compound Type: qHTS ECL - DPISMR]
Cc1ccc(S(=O)(=O)N2CCN(Cc3cccc(C)c3O)CC2)cc1
CCCOc1ccccc1C(=O)NCCCC(=O)O
O=c1c(-c2cc(F)cc(F)c2)nc2cnc(Oc3ccccc3)nc2n1C[C@H]1CCCO1 inactive [dye equivalency, Compound Type: qHTS ECL - Pharmacopeia]
CCC(C)n1[nH]c(=O)cc1N (stereo not given)
O=C(c1ccco1)N1CCN(CC(=O)N(C2CCCCC2)C2CCS(=O)(=O)C2)CC1 (stereo not given)
Cc1ccc2[nH]c(=O)c(-c3nc4c(C)cccn4c3NCc3ccco3)cc2c1
COC(=O)[C@H](Cc1ccccc1)NC(=O)Nc1ccc(S(N)(=O)=O)cc1 inactive [dye equivalency, Compound Type: qHTS ECL - DPISMR]
COc1ccc(OCC(=O)OCC(=O)Nc2ccc(S(=O)(=O)N3CCCCC3)cc2)cc1
COCCNc1ncnc2ccc(-c3cccnc3)cc12 inactive [dye equivalency, Compound Type: qHTS ECL - Pharmacopeia]
O=C1c2ccncc2C(=O)N1C1CCCCC1
Cc1noc(C)c1C(=O)OCC(=O)/C=C1\N(C)c2ccccc2C1(C)C
c1cncc(-c2nc(N3CCNCC3)c3ccccc3n2)c1 inactive [dye equivalency, Compound Type: qHTS ECL - Pharmacopeia]
O=c1cnc2cnc(Nc3ccccc3)nc2n1Cc1ccc(F)cc1 inactive [dye equivalency, Compound Type: qHTS ECL - Pharmacopeia]
COc1ccccc1CNc1ncncc1-c1cccnc1 inactive [dye equivalency, Compound Type: qHTS ECL - Pharmacopeia]
O=C(Cn1c(-c2ccccn2)nc2ccccc21)NCCN1CCOCC1 inactive [dye equivalency, Compound Type: qHTS ECL - DPISMR]
CCC(C)(C)NC(=O)C(c1cccn1C)N(Cc1ccc(C)cc1)C(=O)Cn1nnc2ccccc21 (stereo not given)
COCCn1c(=O)c(-c2cccs2)nc2cnc(N3CCN(C)CC3)nc21 inactive [dye equivalency, Compound Type: qHTS ECL - Pharmacopeia]
O=C(O)C1CCCN1S(=O)(=O)c1ccc2c(c1)CCC2 (stereo not given)
CCOc1ccc(-n2c(SC(C)C(=O)OC)nc3c(c2=O)SCC3)cc1 (stereo not given)
Clc1ccccc1-c1cc(NCCN2CCOCC2)ncn1 inactive [dye equivalency, Compound Type: qHTS ECL - Pharmacopeia]
CCOc1ccc(OCC)c(NC(=O)CN(C)S(=O)(=O)c2cccc3nsnc23)c1
CC(c1ccco1)N(C(=O)c1ccc(S(=O)(=O)N2CCCCC2)cc1)c1ccccn1 (stereo not given)
COc1ccc(-n2c(=O)c(C)nc3cnc(N4CCOCC4)nc32)cc1 inactive [dye equivalency, Compound Type: qHTS ECL - Pharmacopeia]
CCOC(=O)C1CCN(Cc2coc3ccc(Cl)cc3c2=O)CC1 inactive [dye equivalency, Compound Type: qHTS ECL - DPISMR]
COc1ccc(C(=O)N2CCC[C@@]3(CCN(C(=O)NC(C)C)C3)C2)cc1 inactive [dye equivalency, Compound Type: qHTS ECL - Pharmacopeia]
CNC(=O)n1ccc(C(=O)N2CCCCC2)n1 inactive [dye equivalency, Compound Type: qHTS ECL - DPISMR]
CN(C)c1ccc(CNC23CN4CN(CN(C4)C2)C3)cc1 inactive [dye equivalency, Compound Type: qHTS ECL - DPISMR]
CCc1nnc(NC(=O)CSc2nnc(COc3ccc(C#N)cc3)n2-c2ccccc2)s1
Nc1nc(N)c2[nH]c(CNc3ccc(C(=O)O)cc3)nc2n1 inactive [dye equivalency, Compound Type: qHTS ECL - NCI]
COc1cc(C2C(C#N)=C(N)Oc3n[nH]c(-c4ccccn4)c32)cc(OC)c1OC (stereo not given)
CCOC(=O)C1(Cc2ccc(O)cc2)NC(c2ccccc2F)C2C(=O)N(C)C(=O)C21 (stereo not given)
COc1ccc(OC)c(CN2C(=O)CCC2(C)C(=O)NC2CCCCCC2)c1 (stereo not given)
C=CCn1c(SCn2nnc3ccccc3c2=O)nnc1-c1ccc(Cl)cc1 inactive [dye equivalency, Compound Type: qHTS ECL - DPISMR]
Brc1ccc(Nc2c3c(nc4ncnn24)CCC3)cc1
Cc1nc2cnc(N3CCNCC3)nc2n(Cc2ccc(F)cc2)c1=O inactive [dye equivalency, Compound Type: qHTS ECL - Pharmacopeia]
CCC(=O)Nc1cccc(NC(=O)CSc2nnc(-c3ccc(NS(C)(=O)=O)cc3)n2C)c1
O=C(N1CCOCC1)N1CCOCC1
CC(C)C1N=C2c3ccccc3N=C(SCC(=O)c3ccc(O)c(O)c3)N2C1=O (stereo not given) inactive [dye equivalency, Compound Type: qHTS ECL - DPISMR]
Clc1ccc(Cn2ncc3c(NCc4cccnc4)ncnc32)cc1 inactive [dye equivalency, Compound Type: qHTS ECL - DPISMR]
CC(=NC1CCN(Cc2ccccc2)CC1)c1c(O)[nH]c(=O)[nH]c1=O inactive [dye equivalency, Compound Type: qHTS ECL - DPISMR]
COCCn1c(=O)c(-c2cc(F)cc(F)c2)nc2cncnc21 inactive [dye equivalency, Compound Type: qHTS ECL - Pharmacopeia]
O=C(Nc1nn(Cc2ccccc2F)cc1Br)c1cccs1 inactive [dye equivalency, Compound Type: qHTS ECL - DPISMR]

Max dye equivalency, active:
O=C(O)c1c(Br)c(Br)c(Br)c(Br)c1C1c2ccc(O)cc2Oc2cc(O)ccc21 15 nM [Compound Type: qHTS ECL - NCI, active compounds read high]
CCOC(=O)c1cc2n(c1N)-c1ccccc1C2=O 39 nM [Compound Type: qHTS ECL - DPISMR, active compounds read high]

— PubChem BioAssay AID591 (National Center for Advancing Translational Sciences (NCATS), 2007)
